Source: PubChem BioAssay (EPA / NIEHS)
Values joined by “and” are separate entries in the source; they are usually repeats but may differ in a detail not shown here. Equal values may be shown once. Records with an inconclusive call do not appear. The source holds several records for some structures; these can differ, active in one and inactive in another. Active and inactive are the calls of the source. Rule for the calls, unless noted: active = hit-call score of the fitted dose curve at least 0.9, where 1 is the maximum; inconclusive = response in the unintended direction; inactive = score below 0.9.

Experiments:
[1] = CLD_ACTIN_48hr: CellzDirect (CLD) Gene Expression Assay for Baseline Control (Actin) at 48 hours (AID 2283702)
How it was run: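 Primary human hepatocytes (two donor preparations) dosed daily for two days with ToxCast chemicals at multiple concentrations versus 0.2% DMSO vehicle; harvested at 48 h. Actin mRNA measured as a background control by quantitative nuclease protection assay with chemiluminescence.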

[2] = read-out: glucuronosyltransferase (UGT1A1), UGT1A1 (gene 54658); assay: CLD_UGT1A1_48hr: CellzDirect (CLD) Gene Expression Assay for glucuronosyltransferase (UGT1A1) at 48 hours (AID 2283709);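 note: actives increase expression relative to DMSO so potency refers to induction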
How it was run: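 Human primary hepatocytes dosed daily for two days (0.2% DMSO vehicle), harvested at 48 h. UGT1A1 mRNA induction measured by quantitative nuclease protection assay with chemiluminescence; gain of signal versus DMSO; cytotoxicity flagged from morphology.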

[3] = read-out: sulfotransferase (SULT2A), SULT2A1 (gene 6822); assay: CLD_SULT2A_48hr: CellzDirect (CLD) Gene Expression Assay for sulfotransferase (SULT2A) at 48 hours (AID 2283710);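 note: hits raise SULT2A1 transcript above the 0.2% DMSO vehicle baseline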
How it was run: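 Primary human hepatocytes (two donor preparations) dosed daily for two days with chemicals at multiple concentrations, vehicle 0.2% DMSO; SULT2A1 mRNA induction at 48 h by quantitative nuclease protection assay, chemiluminescent read-out, fitted for gain of signal versus DMSO.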

[4] = read-out: HMG-CoA synthase (HMGCS2), HMGCS2 (gene 3158); assay: CLD_HMGCS2_48hr: CellzDirect (CLD) Gene Expression Assay for HMG-CoA synthase (HMGCS2) at 48 hours (AID 2283711)
How it was run: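 Primary human hepatocytes from two donors dosed daily for two days, 0.2% DMSO vehicle. HMGCS2 mRNA measured 48 h after dosing by quantitative nuclease protection assay with chemiluminescent read-out; induction fitted relative to DMSO, cytotoxicity flagged by microscopy.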

[5] = STM_H9_OrnithineISnorm_perc: Stemina devTOX quickPredict H9 human embryonic stem cell (hESC)-based Assay for Ornithine (ORN) Metabolite Biomarker, Normalized (AID 2283712; active = hit-call score of the fitted dose curve at least 0.9, where 1 is the maximum; inactive = score below 0.9;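 note: ornithine released into spent medium during last day measured by mass spectrometry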)
How it was run: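 Undifferentiated pluripotent H9 hESCs were exposed to compound for 72h, with media and compound replaced every 24h. Ornithine in final 24-h conditioned media was measured by UPLC-HRMS, normalized to 13C-labeled spike-in standard and to median 0.1% DMSO control.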

[6] = STM_H9_CystineISnorm_perc: Stemina devTOX quickPredict H9 human embryonic stem cell (hESC)-based Assay for Cystine (CYSS) Metabolite Biomarker, Normalized (AID 2283713; active = hit-call score of the fitted dose curve at least 0.9, where 1 is the maximum; inactive = score below 0.9)
How it was run: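 Undifferentiated H9 hESCs were exposed to compound for 72h, with medium and compound replaced every 24h. Final-24h conditioned medium was deproteinized and analyzed by UPLC-HRMS. Cystine EIC area was normalized to spiked C13 standard and 0.1% DMSO median.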

[7] = Tanguay_ZF_120hpf_ActivityScore_legacy: (Legacy) Oregon State University Tanguay Lab 120 Hour Post-fertilization zebrafish Assay Score for Activity (AID 2283742);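 for AC50: dechorionated Tropical 5D wild-type zebrafish embryos held singly per well; static exposure from 6 hpf until 120 hpf at 28 °C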
How it was run: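 Embryos are staged, enzymatically dechorionated at 4 hpf, placed individually at 6 hpf, then held in test chemical (0.64% DMSO) at 28C until 120 hpf. Mortality and malformations are scored by brightfield, with non-mortality endpoints skipped for dead embryos.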

[8] = read-out: Broad substrate specificity ATP-binding cassette transporter ABCG2 (Homo sapiens) (UniProt Q9UNQ0); assay: CLD_ABCG2_48hr: CellzDirect (CLD) Gene Expression Assay for ABC Transporter (ABCG2) at 48 hours (AID 2283704);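 for AC50: potency for induction of ABCG2 mRNA above the DMSO baseline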
How it was run: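 Primary human hepatocytes from two donors, dosed daily for 2 days, 0.2% DMSO vehicle, several concentrations. ABCG2 mRNA at 48 h by qNPA chemiluminescence, gain fitted versus DMSO; cytotoxicity flagged by morphology.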

[9] = target: Luciferin 4-monooxygenase (Photinus pyralis) (UniProt P08659); assay: CCTE_Simmons_QuantiLum_inhib_2: CCTE's Firefly Luciferase Inhibition Assay, Simmons Lab (AID 2283767);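 for AC50: potency for inhibitors that lower luciferase luminescence relative to DMSO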
How it was run: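 Recombinant firefly luciferase (5 ng/well, 200 mM potassium phosphate with 1 mg/ml BSA) was exposed to 8 concentrations from 5 nM to 87.5 uM (final, 0.5% DMSO) for 30 min at 37C in the dark. Loss of luminescence versus DMSO was read after injecting D-luciferin/ATP-analogue reagent.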

[10] = CEETOX_H295R_MTT_cell_viability: Viability Assessment in the CeeTox HT-H295R MTT Assay (AID 2283718; active = hit-call score of the fitted dose curve at least 0.9, where 1 is the maximum; inactive = score below 0.9)
How it was run: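 MTT reduction (0.5 mg/ml, 4 h at 37 C; absorbance at 570 and 650 nm) gave viability as background-corrected percent change versus controls. H295R cells had 48 h forskolin (10 uM) prestimulation, then 48 h chemical exposure at 0.1% DMSO.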

[11] = read-out: xenobiotic metabolism (CYP1A2), CYP1A2 (gene 1544); assay: CLD_CYP1A2_48hr: CellzDirect (CLD) Gene Expression Assay for xenobiotic metabolism (CYP1A2) at 48 hours (AID 2283703)
How it was run: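 Primary human hepatocytes from two donor preparations were dosed daily for two days at multiple concentrations in 0.2% DMSO vehicle. CYP1A2 mRNA was measured at 48 hours by chemiluminescent quantitative nuclease protection assay, with gain of signal fitted versus DMSO and cytotoxicity annotated from morphology.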

[12] = test system: Thyroperoxidase (TPO), gene 445522; assay: CCTE_Simmons_GUA_TPO: CCTE's Guaiacol Assay for Thyroperoxidase (TPO) Inhibition, Simmons Lab (AID 2283750)
How it was run: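 Porcine thyroid microsomes (25 ug) in 200mM potassium phosphate, preincubated 30 s at 37C with compound (8 concentrations, 5 nM–87.5 uM) and 35mM guaiacol; 1mM H2O2 starts reaction. Absorbance change at 450nm over first 80 s; loss of signal versus DMSO, three replicates.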

[13] = ArunA_CellTiter_hNC: Viability Assessment in the ArunA Biomedical's Oris Neural Crest (hNC) Cell Migration Assay (AID 2283752)
How it was run: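 Human H9-derived neural crest stem cells were plated at 60,000 per well on Matrigel in growth medium with LIF and bFGF, incubated 16 h at 37C, then exposed to chemical for 72 h. Viability was read with CellTiter Aqueous One as loss of signal versus DMSO.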

[14] = ArunA_CellTiter_hNP: Viability Assessment in the ArunA Biomedical's Oris Neural Crest (hNC) Cell Migration Assay (AID 2283753)
How it was run: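 H9-derived hNP1 neuroprogenitors, 60,000/well on Matrigel, cultured 16 h, then 72 h chemical exposure in test medium. Cell titer via CellTiter Aqueous One; positive-direction fit vs DMSO.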

[15] = ArunA_Migration_hNP: ArunA Biomedical's Oris Neuroprogenitor (hNP) Cell Migration Assay (AID 2283754)
How it was run: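 Human H9-derived hNP1 neuroprogenitors on Matrigel with LIF/bFGF, plated around seeding stoppers for 16 h at 37C; stoppers removed at start of 72 h chemical exposure. Calcein-AM staining, fluorescence 494/517 nm in detection zone; loss-of-signal vs DMSO; cytochalasin D control.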

[16] = ArunA_Migration_hNC: ArunA Biomedical's Oris Neural Crest (hNC) Cell Migration Assay (AID 2283755)
How it was run: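 Human H9-derived neural crest stem cells, 60,000/well on Matrigel, 16 h at 37C, then 72 h chemical exposure after seeding-stopper removal. Migration into detection zone read as calcein-AM fluorescence (ex494/em517), relative to DMSO.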

[17] = ArunA_NOG_NucleusCount: ArunA Biomedical's Neurite Outgrowth (NOG) Assay for Nucleus Count (AID 2283756)
How it was run: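 Human H9-derived differentiated neurons were exposed for 48 h right after seeding. Hoechst-stained nuclei gated by size and intensity were counted by automated high-content imaging as viable neurons. Loss of signal vs DMSO.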

[18] = ArunA_NOG_NeuritesPerNeuron: ArunA Biomedical's Neurite Outgrowth (NOG) Assay for Neurites Per Neuron (AID 2283758)
How it was run: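 Differentiated human H9-derived neurons exposed to chemicals for 48 h from seeding, then stained with Hoechst and βIII-tubulin/DyLight 488. Automated imaging counted neurites (processes >10 um) per valid neuron; loss of signal versus DMSO scored.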

Measured: AC50

Chain of Luciferin 4-monooxygenase (Photinus pyralis) (P08659 whole entry, looked up): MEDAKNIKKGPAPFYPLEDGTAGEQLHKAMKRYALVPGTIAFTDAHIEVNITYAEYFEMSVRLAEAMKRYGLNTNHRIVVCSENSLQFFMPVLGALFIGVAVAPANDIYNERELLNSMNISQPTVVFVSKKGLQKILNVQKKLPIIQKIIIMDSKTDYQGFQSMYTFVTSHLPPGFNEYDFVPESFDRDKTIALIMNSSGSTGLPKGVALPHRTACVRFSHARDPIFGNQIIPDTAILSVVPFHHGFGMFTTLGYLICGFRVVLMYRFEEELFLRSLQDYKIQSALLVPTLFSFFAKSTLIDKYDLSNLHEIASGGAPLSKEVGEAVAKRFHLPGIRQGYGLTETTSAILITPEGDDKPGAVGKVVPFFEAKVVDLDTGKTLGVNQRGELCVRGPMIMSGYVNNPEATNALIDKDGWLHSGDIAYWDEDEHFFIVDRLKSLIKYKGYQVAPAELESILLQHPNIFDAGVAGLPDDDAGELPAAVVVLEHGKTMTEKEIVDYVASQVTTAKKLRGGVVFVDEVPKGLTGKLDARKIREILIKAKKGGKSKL
Chain of Broad substrate specificity ATP-binding cassette transporter ABCG2 (Homo sapiens) (Q9UNQ0 whole entry, looked up): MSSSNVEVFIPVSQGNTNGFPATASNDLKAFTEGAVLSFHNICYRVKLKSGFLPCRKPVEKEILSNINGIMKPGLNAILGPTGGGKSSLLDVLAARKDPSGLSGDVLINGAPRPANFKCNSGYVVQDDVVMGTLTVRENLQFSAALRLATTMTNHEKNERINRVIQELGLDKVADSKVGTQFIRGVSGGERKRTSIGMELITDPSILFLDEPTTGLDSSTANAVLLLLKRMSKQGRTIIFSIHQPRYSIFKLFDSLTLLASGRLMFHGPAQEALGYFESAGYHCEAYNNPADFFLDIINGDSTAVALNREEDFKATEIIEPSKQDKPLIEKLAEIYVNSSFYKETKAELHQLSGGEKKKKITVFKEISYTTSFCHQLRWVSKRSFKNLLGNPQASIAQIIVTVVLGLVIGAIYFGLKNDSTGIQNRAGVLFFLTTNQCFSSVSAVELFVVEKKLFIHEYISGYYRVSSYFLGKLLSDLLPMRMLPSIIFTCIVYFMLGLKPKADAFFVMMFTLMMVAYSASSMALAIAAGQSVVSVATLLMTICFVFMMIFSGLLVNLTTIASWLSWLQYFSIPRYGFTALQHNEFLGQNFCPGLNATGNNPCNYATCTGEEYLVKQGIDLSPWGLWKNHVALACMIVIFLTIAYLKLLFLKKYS

CCSC(=O)N(CC(C)C)CC(C)C
inactive: [1] | [2] | [3] | [4] | [5] | [6] | [7]

COc1c(Cl)ccc(Cl)c1C(=O)O
active: [4] 0.00707 µM
inactive: [1] | [8] | [2] | [3] | [7]

CCOC(=O)C(C)Oc1ccc(Oc2nc3ccc(Cl)cc3o2)cc1 (configuration not stated)
inactive: [1] | [8] | [2] | [3] | [4] | [7]
active: [9] 71.3 µM

S=C([S-])NCCNC(=S)[S-].[Mn+2]
inactive: [1] | [6] | [10] | [7] | [9]
active: [8] 3.4 µM | [5] 88.1 µM

COC(=O)c1ccccc1C(=O)O
active: [5] 0.00297 µM
inactive: [1] | [11] | [8] | [2] | [3] | [4] | [6] | [10] | [7]

CCC(C)OC(=O)N1CCCCC1CCO (configuration not stated)
inactive: [1] | [8] | [2] | [3] | [4] | [7]

COC(=O)c1ccccc1S(=O)(=O)NC(=O)Nc1nc(OC(F)F)cc(OC(F)F)n1
inactive: [1] | [2] | [4]

COC(=O)c1ccc(CNS(C)(=O)=O)cc1S(=O)(=O)NC(=O)Nc1nc(OC)cc(OC)n1
inactive: [1] | [2] | [3]

O=C(O)C1(C(=O)Nc2ccc(Cl)cc2Cl)CC1
active: [7] 19.6 µM
inactive: [1] | [2] | [4] | [5] | [6]

CCOC(=O)C(C)Oc1ccc(Oc2cnc3cc(Cl)ccc3n2)cc1 (configuration not stated)
active: [4] 6.86 µM | [6] 9.92 µM
inactive: [1] | [2] | [3] | [5] | [7]

CSC(=O)c1cccc2nnsc12
active: [5] 80.2 µM | [6] 81.4 µM
inactive: [1] | [8] | [2] | [3] | [4] | [10] | [7] | [12] | [9]

CC1(C)C(C=C(Cl)Cl)C1C(=O)OCc1cccc(Oc2ccccc2)c1 (configuration not stated)
inactive: [1] | [8] | [3] | [10]
active: [2] 3.97 µM

CC(C)(c1ccc(O)cc1)c1ccc(O)cc1
inactive: [1] | [8] | [2] | [3] | [6] | [10] | [13] | [14] | [15] | [16] | [17] | [18] | [9]
active: [5] 67.3 µM | [7] 45 µM and 33.6 µM and 35.6 µM

Oc1ccc(C(c2ccc(O)cc2)C(Cl)(Cl)Cl)cc1
inactive: [1] | [2] | [4] | [6] | [10] | [9]
active: [5] 0.00653 µM | [7] 30.8 µM

CCCOC(=O)NCCCN(C)C
inactive: [1] | [8] | [2] | [3] | [4] | [7]
